Several values for one entry are separate records, joined by “and”; a condition that tells them apart may be missing. Identical values can stand only once. Screen size: about 5,500 compounds; about 2,000 (36%) were called active. About 18% were inconclusive and are not listed. Cut-off read from the data, not from the text of the source: active = normalized growth mostly below about 0.91 (no sharp cut-off); inconclusive = no clear call, values can overlap the other calls; inactive = mostly above about 0.92. Some of the results follow.
Experiment: chemical genetic growth profiling, strain panel (AID 1159580);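 note: tested at 20 µM; growth read once vehicle control cultures reached saturation at 30 °C; 1 = growth at the plate median or of vehicle wells; lower values mean less growth of the strain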
Conditions: S. cerevisiae deletion strains, growth OD

Measured: normalized growth

CNC(C)[C@H](O)c1ccccc1 (stereo partly drawn)
inactive: locus YAL013W, strain DEP1, hits give low values 1 | locus YAL021C, strain ccr4, hits give low values 1.03 | locus YAL026C, strain drs2, hits give low values 1.01 | locus YAL030W, strain snc1, hits give low values 1.01 | locus YBL061C, strain skt5, hits give low values 1.02 | locus YBR009C, strain hhf1, hits give low values 0.977 | locus YBR021W, strain FUR4, hits give low values 1.07 | locus YBR023C, strain chs3, hits give low values 1.01 | locus YBR171W, strain sec66, hits give low values 0.993 | locus YBR229C, strain ROT2, hits give low values 1.01 | locus YBR231C, strain swc5, hits give low values 1.01 | locus YBR279W, strain paf1, hits give low values 1 | locus YCL011C, strain gbp2, hits give low values 1.01 | locus YCL016C, strain dcc1, hits give low values 1.04 | locus YCL029C, strain bik1, hits give low values 1 | locus YCL061C, strain MRC1, hits give low values 0.995 | locus YCL069W, strain vba3, hits give low values 0.986 | locus YCR088W, strain abp1, hits give low values 0.989 | locus YDL005C, strain med2, hits give low values 0.999 | locus YDL035C, strain GPR1, hits give low values 1.05 | locus YDL040C, strain nat1, hits give low values 1 | locus YDL074C, strain BRE1, hits give low values 1.02 | locus YDL101C, strain DUN1, hits give low values 1.01 | locus YDL134C, strain PPH21, hits give low values 1.04 | locus YDL185W, strain tfp1, hits give low values 0.991 | locus YDL192W, strain arf1, hits give low values 0.998 | locus YDR001C, strain nth1, hits give low values 0.996 | locus YDR069C, strain doa4, hits give low values 1.02 | locus YDR101C, strain arx1, hits give low values 1.02 | locus YDR137W, strain rgp1, hits give low values 1 | locus YDR159W, strain sac3, hits give low values 0.995 | locus YDR162C, strain NBP2, hits give low values 1.02 | locus YDR195W, strain ref2 1.01 | locus YDR297W, strain sur2, hits give low values 1.01 | locus YDR318W, strain mcm21, hits give low values 1 | locus YDR334W, strain swr1, hits give low values 0.983 | locus YDR335W, strain msn5, hits give low values 1.03 | locus YDR388W, hits give low values 0.995 | locus YDR392W, strain spt3, hits give low values 1.05 | locus YDR502C, strain sam2, hits give low values 0.997 | locus YEL003W, strain gim4, hits give low values 0.992 | locus YEL037C, strain rad23, hits give low values 0.986 | locus YEL061C, strain CIN8 (second series), hits give low values 0.993 | locus YEL061C, strain CIN8, hits give low values 1.02 | locus YER015W, strain faa2, hits give low values 1.01 | locus YER016W, strain bim1, hits give low values 1.03 | locus YER110C, hits give low values 0.986 | locus YER111C, strain swi4, hits give low values 1 | locus YER155C, strain BEM2 (second series), hits give low values 1.02 | locus YER155C, strain BEM2, hits give low values 1.01 | locus YER167W, strain BCK2, hits give low values 1.02 | locus YFR010W, strain ubp6, hits give low values 0.96 | locus YGL078C, strain dbp3, hits give low values 0.994 | locus YGL086W, strain mad1, hits give low values 1.01 | locus YGL167C, strain pmr1, hits give low values 1.01 | locus YGL173C, strain kem1, hits give low values 1.01 | locus YGL227W, strain vid30, hits give low values 0.994 | locus YGL240W, strain doc1, hits give low values 0.993 | locus YGL248W, strain PDE1, hits give low values 1.02 | locus YGL253W, strain hxk2, hits give low values 1.01 | locus YGR078C, strain PAC10, hits give low values 1.02 | locus YGR135W, strain pre9, hits give low values 0.986 | locus YGR229C, strain SMI1, hits give low values 1.02 | locus YGR252W, strain gcn5, hits give low values 0.98 | locus YHR013C, strain ard1, hits give low values 1.04 | locus YHR027C, strain rpn1, hits give low values 0.998 | locus YHR030C, strain SLT2, hits give low values 1.02 and 1.05 | locus YHR079C, strain IRE1 (second series), hits give low values 1 | locus YHR079C, strain IRE1, hits give low values 1.03 | locus YHR094C, strain hxt1, hits give low values 0.989 | locus YHR129C, strain ARP1, hits give low values 1.01 | locus YHR142W, strain chs7, hits give low values 1 | locus YHR200W, strain rpn10, hits give low values 0.999 | locus YIL066C, strain RNR3, hits give low values 1.03 | locus YIL073C, strain SPO22, hits give low values 0.991 | locus YIL125W, strain kgd1, hits give low values 1 | locus YIR030C, strain dcg1, hits give low values 1 | locus YJL092W, strain hpr5, hits give low values 1 | locus YJL095W, strain BCK1 (second series), hits give low values 1.01 | locus YJL095W, strain BCK1, hits give low values 1.01 and 1.06 | locus YJL115W, strain asf1, hits give low values 0.993 | locus YJL129C, strain trk1, hits give low values 1.01 | locus YJL134W, strain LCB3, hits give low values 1 | locus YJL154C, strain vps35, hits give low values 0.986 | locus YJL164C, strain tpk1, hits give low values 1.01 | locus YJL166W, strain qcr8, hits give low values 1.01 | locus YJL168C, strain set2, hits give low values 0.991 | locus YJL187C, strain SWE1 (second series), hits give low values 1.01 | locus YJL187C, strain SWE1, hits give low values 1.02 | locus YJR043C, strain POL32, hits give low values 1.04 | locus YJR066W, strain TOR1, hits give low values 0.972 | locus YKL009W, strain mrt4, hits give low values 0.992 | locus YKL068W, hits give low values 0.995 | locus YKL085W, strain MDH1 (second series), hits give low values 1.03 | locus YKL085W, strain MDH1, hits give low values 1.03 | locus YKL160W, strain elf1, hits give low values 1.05 | locus YKL190W, strain CNB1, hits give low values 1.01 | locus YKR001C, strain vps1, hits give low values 0.997 | locus YKR026C, strain gcn3, hits give low values 0.995 | locus YKR091W, strain srl3, hits give low values 1 | locus YLL001W, strain dnm1, hits give low values 1.02 | locus YLL026W, hits give low values 1.02 | locus YLL041C, strain sdh2, hits give low values 0.996 | locus YLR027C, strain aat2, hits give low values 1.02 | locus YLR039C, strain RIC1, hits give low values 0.978 | locus YLR058C, strain SHM2, hits give low values 1.01 | locus YLR102C, strain apc9, hits give low values 0.986 | locus YLR113W, strain HOG1, hits give low values 1.08 | locus YLR221C, strain rsa3, hits give low values 0.984 | locus YLR258W, strain gsy2, hits give low values 1.03 | locus YLR262C, strain YPT6 (second series), hits give low values 0.972 | locus YLR262C, strain YPT6, hits give low values 0.983 | locus YLR268W, strain sec22, hits give low values 0.993 | locus YLR320W, strain mms22, hits give low values 0.994 | locus YLR330W, strain CHS5, hits give low values 1.01 | locus YLR342W, strain FKS1 (second series), hits give low values 1.05 | locus YLR342W, strain FKS1, hits give low values 1.02 | locus YLR357W, strain rsc2, hits give low values 0.958 | locus YLR370C, strain arc18, hits give low values 1.03 | locus YLR371W, strain rom2, hits give low values 0.987 | locus YLR384C, strain iki3, hits give low values 0.995 | locus YLR418C, strain cdc73, hits give low values 1.01 | locus YML016C, strain PPZ1, hits give low values 1.01 | locus YML032C, strain rad52, hits give low values 1 | locus YML120C, strain ndi1, hits give low values 0.996 | locus YML124C, strain tub3, hits give low values 0.991 | locus YMR058W, strain fet3, hits give low values 0.999 | locus YMR078C, strain ctf18, hits give low values 0.989 | locus YMR125W, strain sto1, hits give low values 0.955 | locus YMR129W, hits give low values 1.02 | locus YMR205C, strain PFK2, hits give low values 1 | locus YMR223W, strain ubp8, hits give low values 0.998 | locus YMR231W, strain pep5, hits give low values 1 | locus YMR263W, strain SAP30, hits give low values 1.01 | locus YMR307W, strain GAS1, hits give low values 1.17 | locus YNL067W, strain RPL9B, hits give low values 1 | locus YNL071W, strain lat1, hits give low values 0.991 | locus YNL183C, strain NPR1, hits give low values 0.982 | locus YNL209W, strain ssb2, hits give low values 0.999 | locus YNL233W, strain BNI4, hits give low values 1.02 | locus YNL248C, strain rpa49, hits give low values 0.969 | locus YNL250W, strain rad50, hits give low values 0.989 | locus YNL271C, strain bni1, hits give low values 0.982 | locus YNL298W, strain CLA4, hits give low values 1.02 | locus YNL307C, strain MCK1, hits give low values 1 | locus YNL322C, strain KRE1 (second series), hits give low values 1.01 | locus YNL322C, strain KRE1, hits give low values 1.05 | locus YNR049C, strain mso1, hits give low values 0.996 | locus YNR052C, strain pop2, hits give low values 1 | locus YOL006C, strain TOP1, hits give low values 1.16 | locus YOL012C, strain htz1 1.33 | locus YOL147C, strain pex11, hits give low values 0.982 | locus YOR001W, strain rrp6, hits give low values 0.934 | locus YOR061W, strain CKA2, hits give low values 1.02 | locus YOR069W, strain VPS5, hits give low values 1.01 | locus YOR070C, strain gyp1, hits give low values 1.02 | locus YOR080W, strain dia2, hits give low values 1.01 | locus YOR083W, strain WHI5, hits give low values 1.04 | locus YOR106W, strain vam3, hits give low values 1.03 | locus YOR136W, strain idh2, hits give low values 1 | locus YOR144C, strain elg1, hits give low values 0.995 | locus YOR184W, strain ser1, hits give low values 1 | locus YOR231W, strain MKK1, hits give low values 1.06 | locus YOR265W, strain rbl2, hits give low values 1.01 | locus YOR270C, strain vph1, hits give low values 0.952 | locus YOR290C, strain snf2, hits give low values 1.06 | locus YOR316C, strain cot1, hits give low values 0.995 | locus YPL051W, strain arl3, hits give low values 1.03 | locus YPL055C, strain LGE1, hits give low values 1.01 | locus YPL078C, strain atp4, hits give low values 1.03 | locus YPL106C, strain sse1, hits give low values 1.04 | locus YPL240C, strain hsp82, hits give low values 0.992 | locus YPL256C, strain CLN2, hits give low values 1.04 | locus YPR119W, strain clb2, hits give low values 0.991 | locus YPR141C, strain kar3, hits give low values 0.985 | locus YPR163C, strain tif3, hits give low values 0.998 | locus YPR167C, strain met16, hits give low values 0.99 | strain wtn01, hits give low values 1

— PubChem BioAssay AID1159580 (chemical genetic matrix, 2015)
